Source: PubChem BioAssay (NCI)
Several values for one entry are separate records, joined by “and”; a condition that tells them apart may be missing. Equal entries are not always repeated. This is part of a sample that, as a whole, favours compounds with a hit. Of some 79,000 tested, about 15% had one in any assay. Values without a mark were called inactive. Activity calls are given as the source filed them. Rule as the data show it: active = growth inhibition above about 70%; inactive = the rest.

Assay: NCI Yeast Anticancer Drug Screen. Data for the rad50 strain (AID 155);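 also: 0% = growth of vehicle-only cultures of the same strain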
Settings: S. cerevisiae rad50 strain growth inhibition; at 50.0 µM; hits give high values
Method in brief: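 Cells are treated with compound, grown, and their growth is then scored against vehicle-only cultures of the same repair-deficient yeast strain.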

Row | SMILES | growth inhibition
1 | ClCCN(CCCl)c1ccc(-c2csc(Cc3ccccc3)n2)cc1 | -2%
2 | CCOc1ccc2c(N/N=C/c3ccc(N(CCCl)CCCl)cc3)cc(C)nc2c1 | 96.3% (active)
3 | C[CH2][Sn]([CH2]C)([O]c1cccccc1=O)[O]c1cccccc1=O | 87.1% (active)
4 | COc1cc(C(=O)O)cc(OC)c1OC | -19.9%
5 | CN(C)/N=C(\CCN1CCCC1)CC(c1ccccc1)c1c(O)c2ccccc2oc1=O (centres undefined) | 55%
6 | Cn1c(=S)[nH]n(CCOc2ccccc2)c1=S | -7.15%
7 | CC(C)(NC1=NCCO1)c1ccccc1 | -4.95%
8 | c1cc[c]([Ge]([c]2ccccc2)[c]2ccccc2)cc1.c1cc[c]([Ge]([c]2ccccc2)[c]2ccccc2)cc1 | 7.75%
9 | C/C=C/C=C\C=C/C(O)CC(OP(=O)(O)O)C(C)(O)/C=C/C1CC=CC(=O)O1 (centres undefined) | -9.75%

Assay: NCI Yeast Anticancer Drug Screen. Data for the mec2-1 strain (AID 157)
Settings: S. cerevisiae mec2-1 strain, at 50.0 µM, hits give high values
Method in brief: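 Yeast mec2-1 mutant treated with compound. Readout: growth inhibition vs vehicle controls.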

Row | SMILES | growth inhibition
10 | NC1(P(=O)(O)O)CCCCC1 | -3%
11 | CC([NH-])C[NH-].CC([NH-])C[NH-].[Co].[NH2-].[NH2-] (centres undefined) | -6.5%
12 | Cc1cccc(-n2c(C)nc3ccccc3c2=O)c1C | -1.1%
13 | CN1CCOC(c2ccccc2)c2ccsc2CC1 (centres undefined) | -5%
14 | Cc1cccc(C)c1N | 2.4%
15 | O=C(Cc1cccc([N+](=O)[O-])c1)Nc1cccc(S(=O)(=O)F)c1 | -19.6%
16 | O=C1/C(=C\c2cc3ccccc3c3ccccc23)N2CCC1CC2 | -10.2%
17 | CCCCCC[C@@H](O)[C@@H]1C2=C(C[C@H]([C@H](O)[C@@H]3CC=CC(=O)O3)CC3=C(C(=O)OC3=O)[C@@H]1O)C(=O)OC2=O | 2.75%
18 | CCCO[As](=O)(OCCC)OCCC | 6.95%
19 | COc1ccc(C(=O)Cc2c(C(=O)c3ccccc3)c3ccccc3n2C(=O)c2ccccc2)cc1 | -18.5%
20 | CC(N)Cc1ccc(Cl)cc1 (centres undefined) | -0.3%
21 | CCC1CN2CCC3(C(=O)Nc4ccccc43)C2CC1/C(=C/OC)C(=O)OC (centres undefined) | -12.3%
22 | CCC[CH2][Sn]([CH2]C)([CH2]C)[CH2]C | 17.8%
23 | C/C(=N\N(C)C)C(CN1CCCCC1)C(c1ccccc1)c1c(O)c2ccccc2oc1=O (centres undefined) | -30.2%
24 | CCCCCCCCCCCCCC[As](=O)(O)O | 17.9%
25 | CN1CCC2=C(c3ccccc3)c3ccccc3C2C1 (centres undefined) | -0.55%
26 | [CH3][Sn]1([CH3])[O]C(=O)c2ccccc2C(=O)[O]1 | 15.7%
27 | CN1CCc2c([nH]c3ccccc23)C1 | -7.3%
28 | Cc1ccc(OP(=O)(Oc2ccc(C)c(C)c2)Oc2ccc(C)c(C)c2)cc1C | -8.55%
29 | [O-][N+]12CCCCC1C1CC(C2)C2CCCC(c3ccccc3)N2C1 (centres undefined) | -25.1%

Row | SMILES | growth inhibition
30 | Cc1cccc(NC(=O)CCl)c1 | -23.4%
31 | COC(C(=O)C(O)C(C)O)C1Cc2cc3cc(OC4CC(OC(C)=O)C(OC5CC(O)C(OC)C(C)O5)C(C)O4)cc(O)c3c(O)c2C(=O)C1OC1CC(OC2CC(OC3CC(C)(O)C(OC(=O)C(C)C)C(C)O3)C(O)C(C)O2)C(O)C(C)O1 (centres undefined) | -5.45% and 28.8%
32 | CCOP(=O)(OCC)/C(C#N)=C/c1cn(C)cn1 | 1.95%
33 | OCN1CCC23c4c5ccc(O)c4OC2C(O)C=CC3C1C5 (centres undefined) | -3.4%
34 | C/C=C(\C)C(=O)OC1CCN2CC=C(COC(=O)C(O)(C(C)O)C(C)(C)O)C12 (centres undefined) | 2.3%
35 | ClCCN(CCCl)c1ccc(N=Cc2ccccc2)cc1 | 17%
36 | Cn1c(O)c(C=N)c(=O)n(C)c1=O | 5.4%
37 | O=P1(C(Cl)Cl)OCCCO1 | 10.7%
38 | CN(C(=O)Oc1ccccc1)c1ccc(S(=O)(=O)F)cc1 | 98.7% (active)
39 | CC(C)=NNC1=NC(CC(C)C)P(=O)(NCCCCNP2(=O)SC(NN=C(C)C)=NC2CC(C)C)S1 (centres undefined) | 17.5%
40 | O=C([O-])C(F)(F)F.O=[N+]([O-])O.[Co+3].[NH2-].[NH2-].[NH2-].[NH2-].[NH2-] | 2%
41 | ClCCN(CCCl)c1ccc(-c2csc(Cc3ccccc3)n2)cc1 | -7.35%
42 | CCOc1ccc2c(N/N=C/c3ccc(N(CCCl)CCCl)cc3)cc(C)nc2c1 | 97.6% (active)
43 | C[CH2][Sn]([CH2]C)([O]c1cccccc1=O)[O]c1cccccc1=O | 18.8%
44 | COc1cc(C(=O)O)cc(OC)c1OC | -19.6%
45 | CN(C)/N=C(\CCN1CCCC1)CC(c1ccccc1)c1c(O)c2ccccc2oc1=O (centres undefined) | 35.6%
46 | Cn1c(=S)[nH]n(CCOc2ccccc2)c1=S | -5.35%
47 | CC(C)(NC1=NCCO1)c1ccccc1 | -16.9%
48 | c1cc[c]([Ge]([c]2ccccc2)[c]2ccccc2)cc1.c1cc[c]([Ge]([c]2ccccc2)[c]2ccccc2)cc1 | 1.45%
49 | C/C=C/C=C\C=C/C(O)CC(OP(=O)(O)O)C(C)(O)/C=C/C1CC=CC(=O)O1 (centres undefined) | -52%
